Screening data deposited in PubChem BioAssay by National Center for Advancing Translational Sciences (NCATS).
A selection: hits, their analogues and other compounds. The true share with any hit is near 3.1%.
15-hLO-2 inh: qHTS Assay for Inhibitors of 15-hLO-2 (15-human lipoxygenase 2); Polyunsaturated fatty acid lipoxygenase ALOX15B (Homo sapiens), O15296; purified 15hLO-2, xylenol orange hydroperoxide absorbance; Potency, µM (highest dose often 57.1 µM), inactives show top-dose activity change, negative = inhibition, hits mostly inhibitors; 110,000 tested, 0.56% active; AID 881, 2007; further: potency means the concentration at half of the fitted maximal effect; nearly all actives have a fitted effect of over 60% in size
Target sequence (O15296 whole entry, looked up): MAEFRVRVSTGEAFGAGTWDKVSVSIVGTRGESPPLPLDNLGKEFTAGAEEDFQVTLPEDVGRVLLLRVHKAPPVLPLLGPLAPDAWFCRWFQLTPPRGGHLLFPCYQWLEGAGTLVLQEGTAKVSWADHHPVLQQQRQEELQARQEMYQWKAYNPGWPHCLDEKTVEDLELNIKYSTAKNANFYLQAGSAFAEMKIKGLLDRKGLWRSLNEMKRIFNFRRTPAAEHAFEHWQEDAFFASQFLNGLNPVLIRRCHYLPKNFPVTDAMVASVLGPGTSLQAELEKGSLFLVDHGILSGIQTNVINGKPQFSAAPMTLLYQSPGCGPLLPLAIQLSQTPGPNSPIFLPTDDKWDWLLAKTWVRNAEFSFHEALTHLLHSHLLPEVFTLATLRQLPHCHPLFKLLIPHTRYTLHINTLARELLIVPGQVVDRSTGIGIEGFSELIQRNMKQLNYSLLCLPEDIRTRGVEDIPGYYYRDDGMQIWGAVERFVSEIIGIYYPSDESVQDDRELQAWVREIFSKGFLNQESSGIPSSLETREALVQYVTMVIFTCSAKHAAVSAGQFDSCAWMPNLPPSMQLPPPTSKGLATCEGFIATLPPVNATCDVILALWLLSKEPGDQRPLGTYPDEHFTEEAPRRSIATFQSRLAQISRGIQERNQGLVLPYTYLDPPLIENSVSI
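Screening format was qHTS against 50 nM purified 15hLO-2 in Hepes pH 7.5 with detergent. Activity follows hydroperoxide formation from 45 uM arachidonic acid, measured as 573:405 nm absorbance ratio of the ferric-xylenol orange complex.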
12-hLO inh: qHTS Assay for Inhibitors of 12-hLO (12-human lipoxygenase); Polyunsaturated fatty acid lipoxygenase ALOX12 (Homo sapiens), P18054; purified 12-hLO, xylenol orange hydroperoxide absorbance; Potency, µM (doses to about 57.1 µM), inactives show top-dose activity change, negative = inhibition, hits mostly inhibitors; 150,000 tested, 0.12% active; further: potency means the concentration at half of the fitted maximal effect; nearly all actives have a fitted effect of over 55% in size
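Hydroperoxide output read as Fe(III)-xylenol orange absorbance, 573-to-405 nm ratio, after 30 min reaction with 40 uM arachidonic acid. Enzyme: 150 nM purified human 12hLO, 15 min compound preincubation; 25 mM Hepes pH 7.0, room temperature.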
PNC inhibitor: High Content Assay for Compounds that inhibit the Assembly of the Perinucleolar Compartment | PC3M PTB-GFP, PNC prevalence imaging, 16 h; stronger effect = lower value | activity change (PNC), negative = inhibition, % at 10 µM | AID 2417, 2010 | 140,000 tested, 3.1% active;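 active means readout at or below -70, meaning at least 70% loss of cells showing the perinucleolar compartment, a nuclear body marking cancer cells; inconclusive means readout between -30 and a set limit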;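 further: plate controls were DMSO wells for no effect and camptothecin positive control wells for full effect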
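Compounds are pinned in duplicate onto adhered PC3M cells stably expressing GFP-tagged PTB and incubated 16 h at 37 C. Cells are then fixed, nuclei stained with Hoechst, and PNC-positive cells counted.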
The depositor's hits bear a star; [ ] = remark or other dose. Unless noted, the call rests on the fitted dose curve; in most records, active means well fitted curve in the direction sought with a large enough effect; inconclusive means small, poorly fitted or top-dose-only effect, or another doubt; inactive means no such curve, though single readings can be large; an effect the other way counts as inactive or inconclusive. Unless noted, on the % scale 0 is the no-effect control and ±100 the full control effect.

What do the screens show for `C=CC1=C2C=C(C3CC3)N(c3ccc(OC)cc3)C=C2C(=O)C(C)(OC(=O)c2ccco2)C1=O` (centres undefined)?
12-hLO inh: -4%[11.4 µM]

How did O=C(O)c1cc(-c2cccc(Cl)c2)nc2nc(N3CCCCC3)sc12 do in these assays?
12-hLO inh: -4%; PNC inhibitor: -86*

How did O=C(OCc1cc2ccccc2[nH]c1=O)c1ccccc1 do in these assays?
15-hLO-2 inh: 4%; 12-hLO inh: -4%; PNC inhibitor: 6

What do the screens show for `COCC(=O)N1CCC2(CCCN(Cc3nccs3)C2)CC1`?
15-hLO-2 inh: 4%; 12-hLO inh: 3%

How did CC1=CCC(C(=O)O)C(C(=O)O)C1 (centres undefined) do in these assays?
15-hLO-2 inh: 6%; 12-hLO inh: -4%; PNC inhibitor: inconclusive

Results for Cc1ccc(S(=O)(=O)N[C@H](C(=O)O)C(C)C)cc1 ?
15-hLO-2 inh: -4%[11.4 µM]; 12-hLO inh: 1%[11.4 µM]

Results for c1nc2nc3c(c(N4CCOCC4)n2n1)CCCC3 ?
15-hLO-2 inh: -4%; 12-hLO inh: -2%; PNC inhibitor: -107*

How did Cc1ccc(CN(c2ccc(C(=O)N3CCc4ccccc4C3)cc2)S(C)(=O)=O)cc1 do in these assays?
15-hLO-2 inh: -1%; 12-hLO inh: -11%; PNC inhibitor: inconclusive

What do the screens show for `CCOC(=O)C1Cn2c(nc3c(c2=O)C(C)(C)Cc2ccccc2-3)S1` (centres undefined)?
15-hLO-2 inh: -12%; 12-hLO inh: -10%; PNC inhibitor: -22

Results for Cc1c(/C=N\NC(=O)C2COc3ccccc3O2)c2ccccc2n1C (centres undefined) ?
12-hLO inh: 2%; PNC inhibitor: -111*

Results for Cc1ccc(Cl)cc1N ?
15-hLO-2 inh: -1%; 12-hLO inh: 2%

How did Cn1c(Cc2cccs2)nnc1SC/C=C/c1ccccc1 do in these assays?
12-hLO inh: 33%; PNC inhibitor: -100*

Results for COc1ccc(C(=O)Nn2c(C)nnc2-n2nc(C)cc2C)cc1OC ?
12-hLO inh: 1%; PNC inhibitor: -6

What do the screens show for `COc1ccc(C(=O)N2CCC[C@@]3(CCN(c4ccccc4)C3)C2)cc1`?
15-hLO-2 inh: -9%; 12-hLO inh: -15%

How did O=C1OC(=O)c2c(Cl)c(Cl)c(Cl)c(Cl)c21 do in these assays?
15-hLO-2 inh: -6%; 12-hLO inh: 7%

What do the screens show for `CC(=O)[C@@]1(O)CC[C@@H]2[C@@H]3CCC4=CC(=O)CC[C@@]4(C)[C@H]3CC[C@]21C`?
15-hLO-2 inh: -5%; 12-hLO inh: 5%

What do the screens show for `CCOC(=O)C1CCN(C(=O)COc2cccc(C)c2)CC1`?
15-hLO-2 inh: -2%; 12-hLO inh: 1%; PNC inhibitor: -85*

How did COc1ccccc1-c1ccc(/C=C2/C=C(C)OC2=O)o1 do in these assays?
12-hLO inh: -13%; PNC inhibitor: -113*

Results for O=C(Cc1cccs1)Nc1nc(-c2ccc(F)cc2F)cs1 ?
15-hLO-2 inh: 2%; 12-hLO inh: -2%; PNC inhibitor: inconclusive

Results for CS(=O)(=O)c1ccc([C@H](O)[C@H](CF)NC(=O)C(Cl)Cl)cc1 ?
15-hLO-2 inh: 0%[25.6 µM]; 12-hLO inh: 2%[25.6 µM]

What do the screens show for `COc1cc(NS(=O)(=O)c2ccc(C)cc2)c2ncccc2c1`?
12-hLO inh: 2%; PNC inhibitor: -100*

How did Cc1ccc(-n2c(C)cn(C(=O)c3ccccc3)c2=S)cc1 do in these assays?
12-hLO inh: -1%; PNC inhibitor: inconclusive

What do the screens show for `N#CC1=C2SCN(Cc3ccco3)CN2C(=O)CC1c1cccc2ccccc12` (centres undefined)?
15-hLO-2 inh: inconclusive; 12-hLO inh: inconclusive; PNC inhibitor: 3

Results for CN1CCN(C(CNS(=O)(=O)c2ccc(F)cc2)c2cccnc2)CC1 (centres undefined) ?
12-hLO inh: -1%; PNC inhibitor: -100*

What do the screens show for `CC(=O)Oc1ccc2c(c1)CCC1C2CC[C@]2(C)C(=O)CCC12` (some centres undefined)?
15-hLO-2 inh: 1%; 12-hLO inh: -5%

Results for CCCNS(=O)(=O)c1ccc(OCC(=O)N2CCOCC2)cc1 ?
12-hLO inh: 8%; PNC inhibitor: -100*

Results for COc1ccccc1CNc1ncncc1-c1ccc(C(=O)N(C)C)cc1 ?
15-hLO-2 inh: -9%

How did NC(=O)c1nn(-c2ccccc2)c(=O)cc1O do in these assays?
15-hLO-2 inh: -1%; 12-hLO inh: -1%; PNC inhibitor: -2

How did CCOC(=O)C1CCCN(C(=O)c2cnn3c(C(F)F)cc(-c4ccc(C)cc4)nc23)C1 (centres undefined) do in these assays?
15-hLO-2 inh: -7%; 12-hLO inh: -3%; PNC inhibitor: -107*

Results for O=C(c1cnccn1)N1CCC2(CC1)CN(C(c1ccccc1)c1ccccc1)C2 ?
15-hLO-2 inh: 5%; 12-hLO inh: 0%

How did O=C(Nc1nc2ccc(S(=O)(=O)N3CCCCC3)cc2s1)C1CCCO1 (centres undefined) do in these assays?
15-hLO-2 inh: -7%; 12-hLO inh: -4%; PNC inhibitor: 15

Results for O=C(CSc1nnc(Cn2c(=O)sc3ccccc32)n1-c1ccccc1)NCC1CCCO1 (centres undefined) ?
15-hLO-2 inh: -1%; 12-hLO inh: 11%; PNC inhibitor: -108*

Results for O=C(O)C1CC=CCC1C(=O)Nc1ccccc1 (centres undefined) ?
15-hLO-2 inh: 3%; 12-hLO inh: 13%; PNC inhibitor: -20

How did COc1ccc(NC(=O)C(=O)NNC(=O)c2cccs2)cc1 do in these assays?
12-hLO inh: 0%; PNC inhibitor: -93*

Results for COc1cccc(-c2nc(NC3CC3)c3ccccc3n2)c1 ?
15-hLO-2 inh: 27%

Results for COc1ncc2nc(CCc3ccccc3)c(=O)n(C3CC3)c2n1 ?
15-hLO-2 inh: -7%; 12-hLO inh: -2%

How did O=[N+]([O-])c1cccc(Cl)c1 do in these assays?
15-hLO-2 inh: -17%; 12-hLO inh: -3%

What do the screens show for `Fc1ccc(NC(=S)NCCc2ccccc2)c(F)c1F`?
15-hLO-2 inh: inconclusive; 12-hLO inh: 16µM*; PNC inhibitor: -19

What do the screens show for `Cc1cc(C(=O)N/N=C/c2cccnc2)c(C)o1`?
15-hLO-2 inh: 5%; 12-hLO inh: 10%; PNC inhibitor: -18

Results for CCOC(=O)C1CCN(C(=O)COc2ccc(S(=O)(=O)NC(C)(C)C)cc2)CC1 ?
15-hLO-2 inh: -5%; 12-hLO inh: 2%; PNC inhibitor: 3

How did NS(=O)(=O)c1cc(C(=O)O)c(O)c2ccccc12 do in these assays?
15-hLO-2 inh: -15%[11.4 µM]; 12-hLO inh: -2%[11.4 µM]

How did Cc1cc(Cl)c(S(=O)(=O)NCc2ccccc2)cc1OCC(N)=O do in these assays?
15-hLO-2 inh: 4%; 12-hLO inh: 6%; PNC inhibitor: -113*

Results for COCC(=O)N1CCC2(CC1)CCN(c1cccc(-c3ccccc3)c1)CC2 ?
15-hLO-2 inh: -1%; 12-hLO inh: -1%

What do the screens show for `CCCCSc1nc2c(cc1C#N)CCC2`?
15-hLO-2 inh: 7%; 12-hLO inh: -12%; PNC inhibitor: 34

What do the screens show for `COc1cc(/C=C2\SC(c3ccc(C)cc3)=NC2=O)ccc1O`?
15-hLO-2 inh: inconclusive; 12-hLO inh: -11%; PNC inhibitor: -95*
